The values below come from PubChem BioAssay AID1032 (The Scripps Research Institute Molecular Screening Center, 2008).

Each structure is given as a SMILES string. In all, about 200,000 compounds went through this assay and about 670 (0.34%) were called active. No stated cut-off is given here; in the data, active means activation above about 22%; inactive means the rest. The entries come from a sample that favours actives as a whole.

In this assay the target is Peroxisome proliferator-activated receptor gamma (Homo sapiens) (UniProt P37231). Put plainly: agonists of PPARg-SRC-2 recruitment, primary screen, biochemical, HTS (AID 1032).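 Further: 0% = vehicle and 100% = reference agonist.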 To be noted: PPARgamma LBD-SRC-2 recruitment, at 8 µM, active compounds read high.
Chain of Peroxisome proliferator-activated receptor gamma (Homo sapiens) (P37231 whole entry, looked up, the tested form may be a part): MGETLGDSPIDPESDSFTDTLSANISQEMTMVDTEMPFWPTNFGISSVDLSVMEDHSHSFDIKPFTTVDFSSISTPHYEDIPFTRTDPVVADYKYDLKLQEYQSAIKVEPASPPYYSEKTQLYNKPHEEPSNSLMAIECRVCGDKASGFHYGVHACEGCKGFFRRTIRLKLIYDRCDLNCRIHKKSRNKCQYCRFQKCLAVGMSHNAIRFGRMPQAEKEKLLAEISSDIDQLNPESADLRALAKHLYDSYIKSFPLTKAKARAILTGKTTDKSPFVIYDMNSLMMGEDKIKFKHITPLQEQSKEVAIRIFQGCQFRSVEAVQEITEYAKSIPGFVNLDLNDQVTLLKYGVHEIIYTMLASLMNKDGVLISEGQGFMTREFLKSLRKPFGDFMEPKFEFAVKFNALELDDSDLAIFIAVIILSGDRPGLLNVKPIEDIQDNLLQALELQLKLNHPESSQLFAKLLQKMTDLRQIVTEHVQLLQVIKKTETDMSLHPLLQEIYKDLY
With `CSC1=NP(=S)(SC)N(C)c2nc3n(c21)CCC3` (stereo not given), the activation is 76.2% (active).

As for `Cc1cccc2c(CCN)c[nH]c12`, the activation is 0.78% (inactive). Regarding `COc1cc(-n2c(=S)[nH]c3ccc(C)cc3c2=O)c(Cl)cc1Cl`, the activation was 24.8% (active). As for `COc1ccc(CN2C(=O)NC(=O)/C(=C\c3ccc(OC)c(OC)c3OC)C2=O)cc1`, the activation is 11% (inactive). As to `CN(C)/C=C(\C=[N+](C)C)c1[nH]ncc1[N+](=O)[O-]`, the activation is 3.67% (inactive). As to `Cc1ccsc1C(=O)C1CCCN(Cc2ccc(O)cc2)C1` (stereo not given), the activation is 4.16% (inactive). To `O=C1NC(=O)N(c2ccccc2)C(=O)/C1=C/c1ccc([N+](=O)[O-])s1` belongs 0.92% (inactive); to `O=C(Cc1ccccc1[N+](=O)[O-])N1CCN(Cc2ccc3c(c2)OCO3)CC1`, 0.02% (inactive). To `CCN1CCN(c2ccc([N+](=O)[O-])cc2C#N)CC1` belongs 6.97% (inactive). Turning to `CC(C)CN1CCN(Cc2ccccc2C(F)(F)F)CC1CCO` (stereo not given), the activation was -9.41% (inactive).
